Hit rate of the full screen: of about 2,500 compounds, about 1,100 (44%) were called active.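 Rule for the calls: active = inhibition above 50% at 4 µM in the single-point screen; inactive = inhibition of 50% or less.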 The set was probably picked from earlier hits. This is one part of the list.
Experiment: TNF-a-driven NF-kB reporter inhibitors, primary screen, selectivity assay for NOD1/NOD2 signaling inhibitor project, cell-based, HEK293T NF-kB-Luc, luminescence (AID 1852)
Details: TNF-a induced, 14 h, at 4 µM, active compounds read high

inhibition, active:
CCn1c(Oc2ccccc2F)nc2c1c(=O)n(C)c(=O)n2C 69.1%
O=C(O)c1c(NC(=O)c2cccc3ccccc23)sc2c1CCC2 53.9%
Cc1ccc(CS(=O)(=O)c2ncc(Cl)c(C(=O)Nc3nnc(C(C)C)s3)n2)cc1 85.6%
CCN1/C(=C/c2ccc3cc(C)ccc3[n+]2CC)Sc2ccccc21 76.1%
COc1ccc2cc3c(N)nn(C(=O)Cc4ccccc4OC)c3nc2c1 91%
Cc1ccc(C)c(N2CCN(C(=O)CCCCCn3c(=S)[nH]c4ccc(N5CCOCC5)cc4c3=O)CC2)c1 96.5%
Cc1cc(C)c(C)c(S(=O)(=O)N2CCN(c3ncnc4sc(C)c(C)c34)CC2)c1C 75.3%
O=c1c(Cl)c(Cl)cnn1Cc1nnc(-c2ccc(Cl)cc2)o1 51.5%
Cc1ccccc1Oc1cc(-n2ncc(Cl)c(Cl)c2=O)ncn1 103%
COc1ccc(-n2cnc3ccccc32)cc1 53.9%
Nc1ncc([N+](=O)[O-])c(N2CCCCCC2)n1 86.3%
O=S(=O)(Nc1nc2ccccc2nc1Nc1ccc(N2CCOCC2)cc1)c1cc(Cl)ccc1Cl 77%
O=C(c1ccc2c(c1)CCN2S(=O)(=O)c1ccccc1)N1CCN(c2ccc(F)cc2)CC1 65.3%
O=C(O)CCSc1nnc(-c2ccc3c(c2)OCO3)o1 64.7%
O=C(N/N=C/c1ccccn1)c1cc(-c2ccccc2)nc2ccccc12 99.1%
C=CCN1C(=O)/C(=C/c2ccc(OC(C)=O)c(OCC)c2[N+](=O)[O-])SC1=S 56.7%
COc1ccc(-n2nc(C#N)c(Cl)cc2=O)cc1 59.1%
COc1cc(OC)cc(-c2cc3nc(C)c(CCC(=O)O)c(C)n3n2)c1 85.7%
O=c1c2cc(Cl)ccc2nc(-c2ccc(Cl)c(Cl)c2)n1O 74.1%
O=[N+]([O-])c1cccnc1S(=O)(=O)c1ccccc1 69.6%
O=c1c2ccccc2nc(/C=C/c2cc(Br)ccc2O)n1CCCO 59%
O=C(N/N=C1/C(=O)c2cccc3cccc1c23)c1ccc(Cl)cc1 81%
COc1cc(/C=C2/C(=O)NN(c3cccc(Cl)c3)C2=O)cc(OC)c1O 99.4%
COc1ccc(Oc2ccccc2/C=N/O)cc1 81.6%

inhibition, inactive:
S=C(NNc1ccnc2cc(Cl)ccc12)Nc1ccc(Cl)cc1Cl 43.7%
Cc1cc(/C=N/Nc2ncnc(N)c2[N+](=O)[O-])c(C)n1-c1ccccc1 3.7%
C=CCn1c(C)c(/C=C/c2cc[n+](C)cc2)c2ccccc21 12%
CCN1/C(=C/c2ccc3cc(C)ccc3[n+]2CC)Sc2cc(C)ccc21 48.9%
O=C(CCl)Nc1ccccc1C(=O)NCc1ccccc1 -4%
O=C(CN1CCN(CCC(=O)Nc2ccccc2F)CC1)Nc1ccc(Cl)cc1 2%
CC(C)(C)OC(=O)CNC(=O)c1[nH]cnc1C(=O)NC1CCN(C(=O)OC(C)(C)C)CC1 -15.2%
Cc1cc(C)c(C#N)c(SCc2nnc(-c3ccccc3)o2)n1 0%
COc1ccccc1-c1nc(C#N)c(N2CCN(c3cccc(Cl)c3)CC2)o1 -20.8%
COc1ccccc1N1CCN(C(=O)C2CCCN(S(=O)(=O)c3ccc4c(c3)oc(=O)n4C)C2)CC1 (configuration not stated) 19.5%
COc1cc([N+](=O)[O-])ccc1-c1ccc(/C=N/NC(=O)c2ccccc2O)o1 0.6%
CCN1CCN(Cc2ccc(NC(=O)c3ccc(C)c(/C=C/c4cnc(Nc5cc(N6CCNCC6)nc(C)n5)cn4)c3)cc2C(F)(F)F)CC1 -16%
Oc1c(Br)cc(Br)cc1/C=N/Nc1ccc(Cl)nn1 44.5%
Cc1ccc(NC(=O)Cc2cc(C(=O)O)c3ccccc3n2)c(C)c1 25.2%
Cc1ccc(-c2nc3cccnc3s2)cc1NS(=O)(=O)c1ccc2c(c1)OCCO2 27.3%
COc1ccc2cc3c(N)nn(C(=O)c4ccc(Cl)c([N+](=O)[O-])c4)c3nc2c1 43.3%
O=C(Nc1cccc(-c2ccc(N3CCCCC3)nn2)c1)C(F)(F)F -90.7%
O=S(=O)(Nc1nc(-c2sccc2Cl)cs1)c1cc(Cl)ccc1Cl 34.1%
O=C(N/N=C/c1ccc(O)cc1O)c1ccncc1 28.2%
COCCCN(C(=O)Cc1ccc(Cl)c(Cl)c1)c1c(N)n(Cc2ccccc2)c(=O)[nH]c1=O 7.8%
Cc1ccc(/C=N/Nc2ccc(C(=O)O)cc2)s1 44.7%
CN(C)S(=O)(=O)c1cccc(CSCc2cccc(S(=O)(=O)N(C)C)c2)c1 42.8%
COc1cc(OC)c(OC)cc1/C=C1\CCC/C(=C\c2cc(OC)c(OC)cc2OC)C1=O 41.8%
CC(=O)N1CCc2cc(S(=O)(=O)NCc3ccc(C)cc3)ccc21 26.3%
S=C(NCCc1ccc(Cl)cc1)Nc1ccc(Cl)cc1Cl -10.9%
CCOc1ccc(OCCN2C(=O)NC3(CCCc4ccccc43)C2=O)cc1 (configuration not stated) 18.7%
CCOC(=O)c1c(C)nc2sc3c(=O)n(-c4ccc(C(C)=O)cc4)nnc3c2c1-c1ccc(OC)cc1 5.1%
CCOC(=O)c1sc2ccccc2c1OC(=O)c1ccc(C)cc1 17.4%
CCCCCOc1ccc(/C=C/c2c([N+](=O)[O-])c(=O)n(C)c(=O)n2C)cc1 21.4%
CCOC(=O)c1ccc(NC(=O)c2sc3nc(N4CCOCC4)c4c(c3c2N)CCCC4)cc1 -98.3%
Cn1c(/C=C/c2ccc(Cl)cc2)c([N+](=O)[O-])c(=O)n(C)c1=O 18.7%
O=C(N/N=C\c1ccc([N+](=O)[O-])s1)C1COc2ccccc2O1 (configuration not stated) 17.5%
Cc1ccccc1S(=O)(=O)Cc1ccc(C(=O)N2CCN(c3cccc(C)c3C)CC2)o1 -33.6%

From PubChem BioAssay AID1852 (Sanford-Burnham Center for Chemical Genomics, 2009)
